The results in this text go back to PubChem BioAssay AID1490 (National Center for Advancing Translational Sciences (NCATS), 2009).

The structures appear in SMILES notation. About 11,000 (3.5%) of roughly 310,000 compounds were called active. Not shown: some 4% with an inconclusive outcome. The call rests on the fitted dose curve; in most records, active means well fitted inhibition curve with a large enough effect; inconclusive means small, poorly fitted or top-dose-only effect, or another doubt; inactive means no such curve, though single readings can be large or run the other way. The full list was thinned out, with actives kept by preference.
Potency means the concentration at half of the fitted maximal effect.

This assay concerns the target 4'-phosphopantetheinyl transferase ffp (Bacillus subtilis) (UniProt Q9F4F7). Briefly: qHTS Assay for Inhibitors of Bacillus subtilis Sfp phosphopantetheinyl transferase (PPTase).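 Further: the enzyme is Sfp with the accession as filed and its product quenches rhodamine fluorescence.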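 On largest response in the series, negative = inhibition: 0% = enzyme reaction without inhibitor and -100% = no enzyme wells.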 The note with it: Biochemical Sfp PPTase activity. The method, boiled down:
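With Hepes-Na pH 7.6 buffer containing 10 mM MgCl2, Sfp (15 nM) modified BHQ-2-YbbR (12.5 uM) using rhodamine-CoA (5 uM). Two reads 30 minutes apart at 525/598 nm yielded each well's rate.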
As to `C=CCOC(=O)C(C(C)=O)C(NC(=O)OC)c1ccccc1` (stereo unspecified), the largest response in the series, negative = inhibition was 17.2% (inactive).

Turning to `Cc1ccc(C(=O)OCC(=O)NC(=O)Cc2ccccc2)c(O)c1`, the largest response in the series, negative = inhibition is 15.9% (inactive).

Consider `O=C(c1ccccc1F)N1CCN(S(=O)(=O)c2ccc(Br)cc2)CC1`, for which the largest response in the series, negative = inhibition is 9.87% (inactive).

For the compound `CCOC(=O)CSc1nnc(-c2ccco2)n1C`, the largest response in the series, negative = inhibition is -9.26% (inactive).

Regarding `CCOc1ccc(OCC)c(-c2c(=O)n(OCc3ccc(Cl)cc3)c3ccccc3[n+]2[O-])c1`, the Potency was 100 µM (active).

As to `COc1cc(/C=C(/NC(=O)c2ccc(Cl)cc2Cl)C(=O)O)cc(OC)c1OC`, the largest response in the series, negative = inhibition was 1.15% (inactive).

`CCOC(=O)c1cc(Sc2ccccc2N)cc(C(=O)OCC)n1`: the largest response in the series, negative = inhibition is 2.06% (inactive).

Regarding `Cc1cc(-c2cccs2)nc(-n2cccc2)n1`, the largest response in the series, negative = inhibition was 1.03% (inactive).

As for `CC(=O)CCC(=O)c1ccc2ccccc2c1`, the largest response in the series, negative = inhibition was 7.52% (inactive).

Regarding `COC(=O)Cn1c(O)c(N=NC(=O)OC)c2ccccc21`, the largest response in the series, negative = inhibition was 4.81% (inactive).

Turning to `O=c1c(O)c(Br)ccc2c(Br)c(O)c(O)c(O)c12`, the Potency was 44.7 µM (active).

On to `COC(=O)CCc1ccccc1S(=O)(=O)N(CCC(=O)OC)Cc1ccccc1`, for which the largest response in the series, negative = inhibition was -14.7% (inactive).

For `CC(C(=O)NC1CCS(=O)(=O)C1)N1C(=O)/C(=C/c2ccc(Cl)cc2)SC1=S` (stereo unspecified), the largest response in the series, negative = inhibition was -16.1% (inactive).

Turning to `COc1ccc(NC(=O)CSc2nnc(-c3cccs3)n2Cc2ccco2)cc1OC`, the Potency was 22.4 µM (active).

In the case of `O=C(NCC1CC1)C1(C(F)(F)F)C/C(=C\CCO)CCCO1` (stereo unspecified), the largest response in the series, negative = inhibition was 1.74% (inactive).

As to `Cc1ccc(C2Nc3cccc4cccc(c34)N2)cc1`, the largest response in the series, negative = inhibition was -26.1% (inactive).

With `CCc1nccn1CCC(=O)N1CCCC(N2CCN(c3ccccc3F)CC2)C1` (stereo unspecified), the largest response in the series, negative = inhibition is 1.37% (inactive).

Take `CCCCn1c(N)c(N(CC)C(=O)c2ccccc2C(F)(F)F)c(=O)[nH]c1=O`: the largest response in the series, negative = inhibition is 6.91% (inactive).

Turning to `CCc1ccc(N(C(=O)c2csnn2)C(C(=O)NC2CCCCC2)c2cccnc2)cc1` (stereo unspecified), the largest response in the series, negative = inhibition is -9.84% (inactive).

As for `CCOc1ccc(C(C(=O)NC2CCCC2)N(C(=O)c2snc(C(N)=O)c2N)C2CCCC2)cc1` (stereo unspecified), the largest response in the series, negative = inhibition is 16.6% (inactive).

Regarding `CC1(C)C2CCC1(CS(=O)(=O)NCCc1c[nH]c3ccccc13)C(=O)C2` (stereo unspecified), the largest response in the series, negative = inhibition is 3.13% (inactive).

As for `CCn1c(-c2ccncc2)n[nH]c1=S`, the Potency was 39.8 µM (active).

As for `COc1ccc(CCn2c(=N)c(C(=O)NCc3ccco3)cc3c(=O)n4cccc(C)c4nc32)cc1`, the largest response in the series, negative = inhibition is -13.5% (inactive).

As to `COc1cc2c(cc1OC)CN(CC(=O)Nc1ccc(F)cc1)CC2`, the largest response in the series, negative = inhibition is 2.33% (inactive).

Take `CCc1cccc(NC(=O)CCCN2C(=O)C(c3ccccc3)Oc3cccnc32)c1` (stereo unspecified): the largest response in the series, negative = inhibition is 11.6% (inactive).

In the case of `O=C(NNS(=O)(=O)c1ccc([N+](=O)[O-])cc1)C1CCCCC1`, the largest response in the series, negative = inhibition was 5.3% (inactive).

With `O=[N+]([O-])c1ccc(N2CCN(c3ccc(O)cc3)CC2)c(Cl)c1`, the Potency was 50.1 µM (active).

With `Fc1ccc(Nc2nnns2)cc1`, the Potency was 8.91 µM (active).

`Cc1cccc(C)c1NC(=O)NC1=CCCN1C`: the largest response in the series, negative = inhibition is 20.1% (inactive).

In the case of `CC(=O)Oc1c2c(c3c(c1CC=C(C)C)O[C@@]14C(=CC5CC1C(C)(C)OC4(C/C=C(\C)C(=O)O)C5=O)C3=O)OC(C)(CCC=C(C)C)C=C2` (stereo partly specified), the largest response in the series, negative = inhibition is -62.7% (inactive).

For `CC(=O)NC(Cc1c[nH]c2ccccc12)C(=O)O` (stereo unspecified), the largest response in the series, negative = inhibition was 23% (inactive).

With `COc1cc(Cl)ccc1OCc1cc(C(=O)N2CC[C@@H]3CCCC[C@H]3C2)no1`, the largest response in the series, negative = inhibition is -14.4% (inactive).

`O=S(=O)(NC1CCCC1)c1ccc(-n2cnnn2)cc1`: the largest response in the series, negative = inhibition was 25.6% (inactive).

For `O=C(CNC(=O)c1ccccc1)Oc1ccc([N+](=O)[O-])cc1`, the largest response in the series, negative = inhibition is 7.55% (inactive).

In the case of `CC(=O)Nc1ccc(NC(=O)CSc2ncnc3c2cnn3Cc2ccccc2)cc1`, the largest response in the series, negative = inhibition was 13.9% (inactive).

As for `Cc1ccc(C)c(S(=O)(=O)Nc2cc(C)on2)c1`, the largest response in the series, negative = inhibition is 10.8% (inactive).

For `CCOC(=O)C(Sc1ncc(C#N)c(N)n1)C(C)C` (stereo unspecified), the Potency was 56.2 µM (active).

Consider `CCNC(=O)N1CCCC(C(=O)c2ccc(-c3ccccc3)cc2)C1` (stereo unspecified), for which the largest response in the series, negative = inhibition is 4.19% (inactive).

As to `Cc1ccc(N2C(=O)CC(Sc3ncn[nH]3)C2=O)cc1` (stereo unspecified), the Potency is 56.2 µM (active).

As to `Fc1cc(F)c2nc(Nc3nc4c(F)cccc4s3)sc2c1`, the largest response in the series, negative = inhibition was -0.873% (inactive).

In the case of `CCN(CC)/[N+]([O-])=N/Oc1cc(O/[N+]([O-])=N/N2CCCC2CO)c([N+](=O)[O-])cc1[N+](=O)[O-]` (stereo unspecified), the largest response in the series, negative = inhibition was -6.67% (inactive).

Regarding `CC(C)CCNc1nc(N2CCCC2)c2c(c1C#N)CCN(C)C2`, the Potency is 70.8 µM (active).

As for `COC(=O)CCCC1=CC2=CC(=O)C(C)(OC(=O)c3cccs3)C(=O)C2=CN1c1ccc(CO)cc1` (stereo unspecified), the largest response in the series, negative = inhibition is -1.16% (inactive).

`COCCn1c(C)cc(C2=NNC(=Nc3ccc(F)cc3)SC2)c1C`: the Potency was 50.1 µM (active).

As to `Cc1cc(SCc2c(F)cccc2Cl)nc(=O)[nH]1`, the largest response in the series, negative = inhibition was 1.28% (inactive).

Consider `CCN(CC)c1ccc(NC(=O)c2ccc(Cl)nc2)cc1`, for which the largest response in the series, negative = inhibition was 2.36% (inactive).
